Experimental data taken from PubChem BioAssay.
For part of these data: Results with a measured potency or affinity are listed apart. Calls of active or inactive are those of the source.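 Rule for the calls, unless noted: active = membrane potential signal rise above negative control mean plus 3 SD in both duplicates, also active in the earlier TRPC4 screen; inactive = the rest.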

How the values were obtained:
[1] = test system: TRPC4 beta (transient receptor potential cation channel C4), mouse; experiment: activators of mouse TRPC4 channel, confirmation, cell-based, Fluo4 calcium, HEK293 TRPC4beta/mu-opioid, duplicates, 10 µM (AID 2426;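 active = fluorescence ratio normalized to control raised more than 50% in primary screen plus both repeat runs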;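 for activation: percent rise of integrated ratio over buffer wells lacking compound which define 0%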); conditions: Fluo4 calcium fluorescence, at 10 µM; stronger effect = higher value
[2] = test system: transient receptor potential cation channel C4 beta (TRPC4), mouse; experiment: activators of mouse TRPC4 channel, confirmation, cell-based, second round, Fluo4, HEK293 TRPC4beta/mu-opioid, 1 µM (AID 2461;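 active = primary screen active and over 50% activation in each of two duplicate runs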); conditions: Fluo4 calcium fluorescence, at 1 µM; stronger effect = higher value
[3] = test system: TRPC4 (transient receptor potential cation channel C4 beta), mouse; experiment: positive allosteric modulators of mouse TRPC4, confirmation, cell-based, second round, Fluo-4, HEK293 TRPC4beta/mu-opioid, 1 µM (AID 2554;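 active = primary screen hit whose fluorescence ratio, in both repeats, exceeds the weak agonist control mean by 3 SD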); conditions: DAMGO EC20, Fluo-4 calcium flux, at 1 µM; stronger effect = higher value
[4] = test system: TRPC4 beta (transient receptor potential cation channel C4), mouse; experiment: positive allosteric modulators of mouse TRPC4, confirmation, cell-based, Fluo-4, HEK293 TRPC4beta/mu-opioid (AID 2555;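 active = primary screen hit whose calcium fluorescence ratio, in both repeats, exceeds the weak agonist control mean by 3 SD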); conditions: DAMGO EC20, Fluo-4 calcium flux, at 10 µM; stronger effect = higher value
[5] = molecular target: Short transient receptor potential channel 4 (Mus musculus) (UniProt Q9QUQ5); experiment: inhibitors of mouse TRPC4 channel, confirmation, cell-based, Fluo4, HEK293 TRPC4beta/mu-opioid (AID 2636;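 active = calcium signal cut by more than 3 SD below the full-agonist control yet still positive, in both repeats and the earlier primary screen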); conditions: DAMGO, Fluo4 calcium flux, at 10 µM; stronger effect = higher value
[6] = molecular target: Short transient receptor potential channel 4 (Mus musculus) (UniProt Q9QUQ5); experiment: inhibitors of mouse TRPC4 channel, confirmation, cell-based, second round, Fluo4, HEK293 TRPC4beta/mu-opioid, 1 µM (AID 2637;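 active = calcium signal ratio cut to more than 3 SD under the fully stimulated control mean yet still positive, in both repeats and the primary screen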); conditions: Fluo4 calcium flux, DAMGO, at 1 µM; stronger effect = higher value
[7] = molecular target: Short transient receptor potential channel 4 (Mus musculus) (UniProt Q9QUQ5); experiment: mouse TRPC4 channel activators, dose response, cell-based, HEK293 TRPC4/mu-opioid, Fluo-4 calcium (AID 434937;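 active = primary screen activator hit with a dose response curve and TRPC4 channel activation at any tested dose; inactive = no activation, no dose response, or not a primary hit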)
[8] = molecular target: Short transient receptor potential channel 4 (Mus musculus) (UniProt Q9QUQ5); experiment: TRPC4 positive allosteric modulators, dose response, cell-based, HEK293 TRPC4/mu-opioid, Fluo-4 calcium, EC20 DAMGO (AID 434941;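 active = earlier screen potentiator hit that boosts the TRPC4 ion channel at some dose, with a dose response; inactive = no potentiation, no dose response, or not a prior hit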;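 note: calcium entry triggered by an EC20 dose of DAMGO at the co-expressed mu-opioid receptor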)
[9] = molecular target: Short transient receptor potential channel 4 (Mus musculus) (UniProt Q9QUQ5); experiment: mouse TRPC4 channel inhibitors, dose response, cell-based, HEK293 TRPC4/mu-opioid, Fluo-4 calcium (AID 434942;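 active = primary screen inhibitor hit that blocks the TRPC4 channel at some tested dose, yielding a dose curve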)
[10] = molecular target: Short transient receptor potential channel 6 (Mus musculus) (UniProt Q61143); experiment: inhibition of mouse TRPC6 channel, confirmation, selectivity assay for TRPC4 inhibitor project, cell-based, HEK293, membrane potential dye, duplicate (AID 434948;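 active = active in primary screen and both duplicates, each dropping signal beyond three positive-control SD with fluorescence still positive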); conditions: HEK293 TRPC6, membrane potential dye fluorescence, at 10 µM, stimulated with maximal-effect acetylcholine; stronger effect = higher value
[11] = molecular target: Short transient receptor potential channel 6 (Mus musculus) (UniProt Q61143); experiment: activation of mouse TRPC6 channel, confirmation, selectivity assay for TRPC4 activator project, cell-based, HEK293, membrane potential dye, duplicate (AID 434950); conditions: HEK293 TRPC6, membrane potential fluorescence, at 10 µM; stronger effect = higher value;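 for activation: 0% = buffer only wells and 100% = acetylcholine maximal-effect wells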
[12] = molecular target: Short transient receptor potential channel 6 (Mus musculus) (UniProt Q61143); experiment: TRPC6 potentiation by TRPC4 potentiator hits, confirmation, selectivity assay for TRPC4 potentiator project, HEK293 cells, membrane potential dye, duplicate (AID 434952;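 active = compound raising the membrane signal above positive-control mean plus 3 SD in both repeats, and a primary screen hit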); conditions: HEK293 TRPC6, membrane potential dye fluorescence, at 10 µM, maximal acetylcholine added after compound; stronger effect = higher value
[13] = molecular target: Short transient receptor potential channel 4 (Mus musculus) (UniProt Q9QUQ5); experiment: calcium flux activators in TRPC4/5HT1a cells, counter-screen for TRPC4 activator project, cell-based, second counter screen, HEK293 TRPC4/5HT1a, Fluo-4 (AID 434977;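 active = calcium signal rise above buffer-control mean plus 5 SD in both duplicates, and also a hit in the primary screen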;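 for activation: plate controls were assay buffer for no effect and maximal serotonin response for full effect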); conditions: Fluo-4 calcium flux, at 10 µM; stronger effect = higher value
[14] = calcium flux inhibitors in TRPC4/5HT1a cells, confirmation, counter-screen for TRPC4 inhibitor project, cell-based, second counter screen, HEK293 TRPC4/5HT1a, Fluo-4 (AID 434978;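 active = primary screen active whose calcium signal fell more than 3 SD beyond the full-serotonin control mean in both duplicate plates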;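 note: serotonin given first at submaximal then at maximal dose after compound preincubation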); conditions: Fluo-4 calcium flux, at 10 µM, serotonin added to trigger calcium flux; stronger effect = higher value
[15] = test system: TRPC4 (mouse), co-expressed with 5HT1a in HEK293; experiment: calcium flux potentiators in TRPC4/5HT1a cells, confirmation, counter-screen for TRPC4 potentiator project, cell-based, second counter screen, HEK293 TRPC4/5HT1a, Fluo-4 (AID 434979;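 active = signal rise over 3 SD above mean of control wells given weak agonist, in both repeats and first screen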); conditions: Fluo-4 calcium flux, at 10 µM, serotonin added at its EC20 dose; stronger effect = higher value
[16] = calcium flux activation in mu-opioid HEK293 cells, confirmation, counter-screen for TRPC4 activator project, cell-based, HEK293 mu-opioid receptor line (AID 449723;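 active = hit in primary screen, with calcium signal over 5 SD above buffer well mean in both duplicates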;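 note: counter screen cells carry the mu-opioid receptor alone and lack TRPC4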); conditions: Fluo-4 calcium fluorescence, at 10 µM; stronger effect = higher value
[17] = calcium flux enhancement in mu-opioid HEK293 cells, confirmation, counter-screen for TRPC4 allosteric potentiator project, cell-based, HEK293 mu-opioid receptor line (AID 449724;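 active = calcium signal rise more than 3 SD above the low-dose agonist control mean, in both duplicate plates and the primary screen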); conditions: Fluo-4 calcium flux, at 10 µM, compound added before EC20 DAMGO stimulus; stronger effect = higher value

Sequence of Short transient receptor potential channel 6 (Mus musculus) (Q61143 whole entry, looked up): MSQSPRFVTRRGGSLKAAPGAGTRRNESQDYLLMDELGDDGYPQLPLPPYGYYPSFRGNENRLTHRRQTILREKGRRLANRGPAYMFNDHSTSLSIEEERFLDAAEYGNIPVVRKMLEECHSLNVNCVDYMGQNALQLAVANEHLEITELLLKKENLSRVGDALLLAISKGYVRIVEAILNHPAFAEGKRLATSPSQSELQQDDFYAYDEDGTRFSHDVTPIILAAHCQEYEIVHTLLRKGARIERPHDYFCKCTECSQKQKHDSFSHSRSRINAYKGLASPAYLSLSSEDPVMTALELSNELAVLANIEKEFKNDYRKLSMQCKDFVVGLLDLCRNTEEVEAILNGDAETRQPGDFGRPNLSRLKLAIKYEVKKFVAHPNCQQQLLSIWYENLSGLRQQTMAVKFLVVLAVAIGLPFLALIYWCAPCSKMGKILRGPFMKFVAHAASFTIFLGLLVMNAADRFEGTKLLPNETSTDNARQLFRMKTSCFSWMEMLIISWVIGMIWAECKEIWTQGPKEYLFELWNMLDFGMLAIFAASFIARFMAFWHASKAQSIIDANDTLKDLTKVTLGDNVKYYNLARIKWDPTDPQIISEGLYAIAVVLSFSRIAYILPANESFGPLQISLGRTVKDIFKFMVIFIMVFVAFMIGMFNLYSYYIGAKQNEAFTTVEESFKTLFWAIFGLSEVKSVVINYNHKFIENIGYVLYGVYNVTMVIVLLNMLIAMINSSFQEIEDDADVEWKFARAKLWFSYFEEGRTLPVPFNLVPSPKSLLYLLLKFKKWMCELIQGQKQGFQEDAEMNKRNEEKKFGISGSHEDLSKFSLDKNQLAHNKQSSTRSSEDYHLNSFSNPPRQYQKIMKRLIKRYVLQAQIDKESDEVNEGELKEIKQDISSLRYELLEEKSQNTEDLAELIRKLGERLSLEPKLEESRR
Sequence of Short transient receptor potential channel 4 (Mus musculus) (Q9QUQ5 whole entry, looked up): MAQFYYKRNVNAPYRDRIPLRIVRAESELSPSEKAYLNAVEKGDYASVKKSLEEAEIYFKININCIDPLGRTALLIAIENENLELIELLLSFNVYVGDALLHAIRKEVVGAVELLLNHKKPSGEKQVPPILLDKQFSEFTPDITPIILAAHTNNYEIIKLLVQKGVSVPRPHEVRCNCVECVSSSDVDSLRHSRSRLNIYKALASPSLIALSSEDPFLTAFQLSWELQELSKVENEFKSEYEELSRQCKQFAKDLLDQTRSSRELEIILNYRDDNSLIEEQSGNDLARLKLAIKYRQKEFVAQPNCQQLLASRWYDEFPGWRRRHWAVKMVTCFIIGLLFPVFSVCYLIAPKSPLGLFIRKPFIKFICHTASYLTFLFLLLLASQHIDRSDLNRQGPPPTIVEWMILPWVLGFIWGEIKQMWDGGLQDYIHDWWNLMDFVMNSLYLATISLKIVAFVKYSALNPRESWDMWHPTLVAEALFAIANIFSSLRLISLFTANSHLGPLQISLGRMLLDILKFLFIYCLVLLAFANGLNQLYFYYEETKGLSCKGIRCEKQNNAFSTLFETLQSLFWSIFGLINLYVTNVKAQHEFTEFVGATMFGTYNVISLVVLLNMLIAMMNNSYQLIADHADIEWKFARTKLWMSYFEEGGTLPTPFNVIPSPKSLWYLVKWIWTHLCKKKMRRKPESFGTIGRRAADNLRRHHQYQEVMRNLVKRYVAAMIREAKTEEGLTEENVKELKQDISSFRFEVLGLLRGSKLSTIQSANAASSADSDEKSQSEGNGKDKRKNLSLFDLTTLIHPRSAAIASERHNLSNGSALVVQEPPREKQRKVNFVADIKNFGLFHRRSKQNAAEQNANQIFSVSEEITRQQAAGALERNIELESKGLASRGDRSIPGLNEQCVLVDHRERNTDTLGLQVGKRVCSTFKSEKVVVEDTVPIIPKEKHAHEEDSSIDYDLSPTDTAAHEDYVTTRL

CCCc1c(-c2ccc(O)cc2)nn(-c2ccc(O)cc2)c1-c1ccc(O)cc1
inactive: outcome [1] | outcome [2] | outcome [3] | outcome [5] | outcome [6] | outcome [7] | outcome [8] | outcome [9] | outcome [10] | outcome [11] | outcome [12] | outcome [13] | outcome [14] | outcome [16] | outcome [17]
active: potentiation [4] 20% | potentiation [15] 23.9%

Cc1cc2nc(CSc3ccc(Cl)cc3)cc(=O)n2[nH]1
inactive: outcome [1] | outcome [2] | outcome [3] | outcome [4] | outcome [5] | outcome [6] | outcome [7] | outcome [8] | outcome [9] | outcome [10] | outcome [11] | outcome [12] | outcome [13] | outcome [14] | outcome [15] | outcome [16] | outcome [17]

CC(=O)c1c(O)c(C)c(O)c2c1OC1=CC(=O)C(C(C)=O)C(=O)[C@@]12C (stereo not given in full)
active: activation [1] 246% | activation [13] 20.7% | activation [16] 43.3%
inactive: outcome [2] | outcome [3] | outcome [4] | outcome [5] | outcome [6] | outcome [7] | outcome [8] | outcome [9] | outcome [10] | outcome [11] | outcome [12] | outcome [14] | outcome [15] | outcome [17]

N=c1c(C(=O)NCC2CCCO2)cc2c(=O)n3ccccc3nc2n1Cc1ccc(Cl)cc1 (stereo not given)
inactive: outcome [1] | outcome [2] | outcome [3] | outcome [5] | outcome [6] | outcome [7] | outcome [8] | outcome [9] | outcome [10] | outcome [11] | outcome [12] | outcome [13] | outcome [14] | outcome [16] | outcome [17]
active: potentiation [4] 57% | potentiation [15] 61%

COc1ccc(CCN2C(=S)N(C)C(=O)C2CC(=O)Nc2ccc(F)cc2)cc1 (stereo not given)
inactive: outcome [1] | outcome [2] | outcome [3] | outcome [4] | outcome [5] | outcome [6] | outcome [7] | outcome [8] | outcome [9] | outcome [10] | outcome [11] | outcome [12] | outcome [13] | outcome [14] | outcome [15] | outcome [16] | outcome [17]

COc1ccccc1NC(=O)CSc1n[nH]c(-c2ccccn2)n1
inactive: outcome [1] | outcome [2] | outcome [3] | outcome [4] | outcome [5] | outcome [6] | outcome [7] | outcome [8] | outcome [9] | outcome [10] | outcome [11] | outcome [12] | outcome [13] | outcome [14] | outcome [15] | outcome [16] | outcome [17]

Cc1cc(N2CCCCC2)nc(NCc2ccccc2)n1
active: activation [1] 66% | activation [11] 68.5% | activation [13] 19.4% | activation [16] 29.5%
inactive: outcome [2] | outcome [3] | outcome [4] | outcome [5] | outcome [6] | outcome [7] | outcome [8] | outcome [9] | outcome [10] | outcome [12] | outcome [14] | outcome [15] | outcome [17]

COC(=O)c1ccccc1NC(=O)c1cnn2cccnc12
active: potentiation [4] 16% | potentiation [15] 40.2%
inactive: outcome [1] | outcome [2] | outcome [3] | outcome [5] | outcome [6] | outcome [7] | outcome [8] | outcome [9] | outcome [10] | outcome [11] | outcome [12] | outcome [13] | outcome [14] | outcome [16] | outcome [17]

Cc1ccc(Nc2nc3ccccc3[nH]2)nc1
inactive: outcome [1] | outcome [2] | outcome [3] | outcome [4] | outcome [5] | outcome [6] | outcome [7] | outcome [8] | outcome [9] | outcome [10] | outcome [11] | outcome [12] | outcome [13] | outcome [14] | outcome [15] | outcome [16] | outcome [17]

O=C(O)c1ccc(N2CCN(C(c3ccccc3)c3ccccc3)CC2)c([N+](=O)[O-])c1
inactive: outcome [1] | outcome [2] | outcome [3] | outcome [4] | outcome [5] | outcome [6] | outcome [7] | outcome [8] | outcome [9] | outcome [10] | outcome [11] | outcome [12] | outcome [13] | outcome [14] | outcome [15] | outcome [16] | outcome [17]

Cc1ccc(CC(=O)NCC(c2ccco2)N(C)C)cc1C (stereo not given)
inactive: outcome [1] | outcome [2] | outcome [3] | outcome [4] | outcome [5] | outcome [6] | outcome [7] | outcome [8] | outcome [9] | outcome [10] | outcome [11] | outcome [12] | outcome [13] | outcome [14] | outcome [15] | outcome [16] | outcome [17]

CCOC(=O)C1(CC2CC2)CCN(Cc2cn[nH]c2-c2cccc(F)c2)CC1
inactive: outcome [1] | outcome [2] | outcome [3] | outcome [4] | outcome [5] | outcome [6] | outcome [7] | outcome [8] | outcome [9] | outcome [10] | outcome [11] | outcome [12] | outcome [13] | outcome [14] | outcome [15] | outcome [16] | outcome [17]

N=c1c2c(n(Cc3ccc(Br)cc3)c3c1CCC3)CCCC2
inactive: outcome [1] | outcome [2] | outcome [3] | outcome [4] | outcome [5] | outcome [6] | outcome [7] | outcome [8] | outcome [9] | outcome [10] | outcome [11] | outcome [12] | outcome [13] | outcome [14] | outcome [15] | outcome [16] | outcome [17]

CC(C)CN(C(=O)C1CC1)c1c(N)n(Cc2ccccc2)c(=O)[nH]c1=O
inactive: outcome [1] | outcome [2] | outcome [3] | outcome [4] | outcome [5] | outcome [6] | outcome [7] | outcome [8] | outcome [9] | outcome [10] | outcome [11] | outcome [12] | outcome [13] | outcome [14] | outcome [15] | outcome [16] | outcome [17]

COc1cc(Br)cc(C2C3=C(CCCC3=O)N(c3ccc(F)cc3)C3=C2C(=O)CCC3)c1O
active: potentiation [4] 29% | potentiation [15] 31.7%
inactive: outcome [1] | outcome [2] | outcome [3] | outcome [5] | outcome [6] | outcome [7] | outcome [8] | outcome [9] | outcome [10] | outcome [11] | outcome [12] | outcome [13] | outcome [14] | outcome [16] | outcome [17]
